# Compound activity as filed in PubChem.
# Rows were chosen to be rich in hits. Some 11% of all compounds tested hit in one or more screens of this group.
# Pf growth 96h = P. falciparum growth inhibition at 96 hour, primary screen for plastid delayed-death inhibitors. P. falciparum luciferase reporter growth, 96 h. Potency, µM (titrated, usually from 28.7 µM), inactives show at the highest dose activity change, negative = inhibition, actives largely listed as inhibitors. 320,000 compounds, 6.9% hits
#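 Two parasite generations (96 h, 37 C, 5% CO2) of compound exposure in infected erythrocytes (0.05% parasitemia, 2% hematocrit). Luciferase-reporter P. falciparum; decreased luminescence indicates inhibited growth, aimed at apicoplast-acting delayed death.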
# HCV inh = HCV inhibition. Huh7.5.1 HCVcc-Cre infection, luciferase reporter, 44 h. Potency, µM (top dose mostly 41.8 µM), for the others: at the highest dose activity change, negative = inhibition, usual class: inhibitors. 340,000 compounds, 3.4% hits
#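 Infectious HCVcc-Cre (~0.5 moi) was added to cells just after compound, with cells seeded 4 h earlier at 1,000 per well. Luciferase activity after 44 h culture reported infection; substrate was incubated 15 min at room temperature before reading.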
# AmpC inh detg = blocks E. coli AmpC beta-lactamase in detergent assay; P00811; AmpC hydrolysis of nitrocefin, absorbance 480 nm, 0.01% Triton; Potency, µM (doses to about 114 µM), without a hit: at the highest dose activity change, negative = inhibition, hits mostly inhibitors; 370,000 compounds, 0.041% hits; AID 485294;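 further: 0% = no-compound wells and -100% = no-enzyme wells; nearly all actives have a fitted effect of over 25% in size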
# Target sequence (P00811 whole entry, looked up): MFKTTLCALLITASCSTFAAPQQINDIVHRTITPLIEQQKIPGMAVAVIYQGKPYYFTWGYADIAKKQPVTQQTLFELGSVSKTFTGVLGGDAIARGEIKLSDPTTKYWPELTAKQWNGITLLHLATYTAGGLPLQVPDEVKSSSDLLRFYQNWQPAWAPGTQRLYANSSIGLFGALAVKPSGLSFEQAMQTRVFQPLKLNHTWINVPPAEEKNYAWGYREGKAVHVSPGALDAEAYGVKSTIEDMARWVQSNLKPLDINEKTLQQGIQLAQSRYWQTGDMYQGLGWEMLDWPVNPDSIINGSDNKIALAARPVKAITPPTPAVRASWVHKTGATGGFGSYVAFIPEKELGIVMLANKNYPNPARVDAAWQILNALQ
#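 20 mM phosphate pH 7.0 + 0.01% (detergent screen) or 0.0001% Triton X-100; 5.3 nM AmpC reagent; cpd preinc 15 min RT; nitrocefin (800 uM stock) to start; A480 q20 s × 4 min; Activity was normalised to no-enzyme and no-compound control wells.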
# AmpC no deterg = blocks E. coli AmpC beta-lactamase in detergent-free assay. P00811. AmpC nitrocefin hydrolysis, absorbance 480 nm, 0.0001% Triton. Potency, µM (doses to about 57.1 µM), without a hit: at the top dose activity change, negative = inhibition, most hits filed as inhibitors. 330,000 compounds, 0.52% hits. AID 485341;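 further: plate controls were no compound for no effect and no enzyme for full effect; nearly all actives have a fitted effect of over 20% in size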
#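 AmpC (5.3 nM in the dispensed reagent) in 20 mM phosphate pH 7.0 with 0.01% (detergent screen) or 0.0001% Triton X-100 was preincubated with compounds for 15 min at room temperature. Nitrocefin was then added from an 800 uM solution, and hydrolysis was followed at 480 nm.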
# Pf growth 48h = P. falciparum growth inhibition at 48 hours (one generation) | 310,000 compounds, 5.9% hits | P. falciparum luciferase growth in erythrocytes, 48 h | AID 504832 | Potency, µM (series often up to 28.7 µM), for inactives: at the top dose activity change, negative = inhibition, usual class: inhibitors
#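 Compounds are pin-transferred into medium, infected erythrocytes (2% hematocrit, 0.1% parasitemia final) are added, and plates sit one parasite generation at 37 C in 5% CO2. Detection reagent is then added and luminescence measured.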
# AMA1-RON2 inh = disrupts binding of P. falciparum AMA1 to RON2; Potency, µM (doses to about 58.2 µM), without a hit: top-dose activity change, negative = inhibition, usual class: inhibitors; 360,000 compounds, 0.2% hits; AlphaScreen AMA1-biotinylated RON2 peptide binding;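 further: 0% = vehicle wells and -100% = peptide control; nearly all actives have a fitted effect of over 45% in size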
#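 AMA1 (3D7) with his tag at 25 nM final met compounds first, then biotinylated RON2 peptide at 25 nM; detection used donor plus acceptor beads, 10 µg/mL apiece, read by AlphaScreen after 30 min at room temperature.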
# Active calls of the source: *; u = inconclusive; x = no result shown. The call rests on the fitted dose curve; in most records, active means well fitted curve in the direction sought with a large enough effect; inconclusive means small, poorly fitted or top-dose-only effect, or another doubt; inactive means no such curve, though single readings can be large; an effect the other way counts as inactive or inconclusive. Unless noted, on the % scale 0 is the no-effect control and ±100 the full control effect; potency means the concentration at half of the fitted maximal effect.
SMILES,Pf growth 96h,HCV inh,AmpC inh detg,AmpC no deterg,Pf growth 48h,AMA1-RON2 inh
Cc1cc(/C=C\c2ccc3cc(N(C)C)ccc3[n+]2C)c(C)n1-c1ccccc1,0.0033µM*,1µM*,-10.1%,0.8%,0.262µM*,u
Cc1oc2c(cc(NS(=O)(=O)c3ccc(C(C)C)cc3)c3ccccc32)c1C(=O)O,u,7.0%,-17.1%,-48.2%,17.2%,-5.6%
Cn1cnnc1SCC(=O)Nc1nc(-c2ccccc2)cs1,u,u,79.4µM*,-21.0%,-11.9%,1.6%
O=[N+]([O-])c1ccccc1NC(=S)N/N=C/c1ccc(O)c(O)c1,300.4%,u,-1.7%,4.47µM*,392.2%,77.3%
CCc1ccc2c(c1)C(c1ccc([N+](=O)[O-])cc1)=NNC(c1ccc(Br)cc1)=N2,-23.7%,-3.5%,0.4%,-19.8%,9.28µM*,0.1%
COC(=O)C1=C(C)N(Cc2ccccc2)C(=NCc2cc(OC)c(OC)c(OC)c2)N[C@H]1c1cccc(F)c1,10.4µM*,1.5%,u,218.9%,10.4µM*,-2.3%
COc1ccc(CCC(=O)Nc2ccc(Cl)c(S(=O)(=O)N3CCCC3)c2)cc1,u,5.62µM*,2.0%,-50.2%,9.28µM*,-21.5%
CCOC(=O)c1cnc(-n2nc(C)cc2C)nc1NC1CCCCC1,-0.7%,5.62µM*,0.1%,101.1%,1.65µM*,72.2%
COc1ccc(CNC(=O)c2ccc3c(c2)N(Cc2ccccc2C)C(=O)c2ccccc2S3=O)cc1 (stereo not drawn),x,x,6.3%,x,x,x
CCN(C(=O)c1ccccc1)c1ccc([N+](=O)[O-])cc1,8.28µM*,3.0%,u,-17.0%,u,-12.4%
COc1cc2c(C(=O)NCc3ccccn3)cn(CC(C)C)c(=O)c2cc1OC,13.1µM*,-8.0%,u,-10.1%,-8.6%,32.7%
Cc1cc(C)c(NS(=O)(=O)c2ccc(-c3cnc(C4CC4)o3)cc2)c(C)c1,x,x,-7.5%,x,x,x
CC(=O)NC(CC(=O)NNC(=O)COc1c(C)cccc1C)c1ccccc1 (stereo not drawn),x,20.2%,x,-4.3%,x,48.5%
CCc1ccc(-n2nc(C)c3c(C)cc(=O)n(CC(=O)Nc4cc(Cl)ccc4OC)c32)cc1,x,x,7.2%,x,x,x
Cc1ccc(-n2ncc3c2CCCC3NC(=O)CCCN2CCCCC2=O)cc1C (stereo not drawn),13.1µM*,u,-11.5%,104.2%,-6.3%,-0.7%
CO[C@H]1/C=C/O[C@@]2(C)Oc3c(C)c(O)c4c(O)c(c5c(c4c3C2=O)NC2(CCN(CC(C)C)CC2)N=5)=NC(=O)/C(C)=C\C=C\[C@H](C)[C@H](O)[C@@H](C)[C@@H](O)[C@@H](C)[C@H](OC(C)=O)[C@@H]1C,5.36µM*,x,x,x,8.49µM*,-0.3%
CCN(CC)C(=O)CNC(=O)c1nn(-c2ccc(OC)c(Cl)c2)c(=O)c2ccccc12,-21.0%,-10.9%,2.2%,2.8%,4.15µM*,27.6%
COC(=O)c1cc(NC(=O)c2sc3ncn(Cc4cccc(F)c4)c(=O)c3c2C)cc(C(=O)OC)c1,x,x,8.0%,x,x,x
Cc1ccccc1C(=O)N1CCC(C(=O)Nc2cccc(S(=O)(=O)N3CCCCC3)c2)CC1,u,u,-6.9%,80.7%,14.7µM*,0.0%
O=C1NC2(C=Cc3c(ccc4ccccc34)O2)Oc2ccccc21 (stereo not drawn),2.6%,u,-3.1%,-32.7%,-1.7%,-5.8%
CC1CCN(CC(O)COCCC23CC4CC(CC(C4)C2)C3)CC1 (stereo not drawn),u,35.5µM*,-12.1%,20.3%,x,2.6%
Cc1ccc(S(=O)(=O)NCC2CCC(C(=O)NCCCN3CCC(C)CC3)CC2)cc1 (stereo not drawn),x,x,x,x,x,11.1%
O=C(O)c1ccc(CSc2nnc(COc3ccc(Cl)cc3Cl)o2)cc1,2.62µM*,1.4%,u,-19.4%,x,-0.7%
COc1ccc(C(OCC(O)CN(C)C2CCCCC2)c2ccc(OC)cc2)cc1 (stereo not drawn),u,-25.0%,-5.7%,60.2%,u,3.0%
CCOC(=O)C1(C)C=C(Nc2cccc(C)c2)C(=O)N1c1ccccc1 (stereo not drawn),x,x,-5.1%,x,x,x
O=C(c1ccccc1F)N1CCN(c2ccc([N+](=O)[O-])c(NCc3cccnc3)c2)CC1,10.4µM*,-5.0%,2.5%,82.6%,u,0.0%
Cc1sc(NC(=O)c2ccc(Br)s2)c(C(N)=O)c1C,x,11.2µM*,-4.2%,-50.5%,214.0%,-2.5%
